Calls of active or inactive are those of the source. Unless noted, no rule for the calls is given here.

In PubChem BioAssay one finds composite z-score and z-score data, which are given here for 17 compounds.

The test system of experiment [1] is XIP peptide (Xip251-270) binding. The experiment is described as follows: small-molecule binders of XIP peptide, primary screen, biochemical, small-molecule microarray, fluorescence 635/667 nm, 0.1 µg/mL protein (AID 1182). Conditions: fluorescent protein binding, 635 nm, higher = more signal, called active from +8 up or from −8 down.
The test system of another experiment is XIP peptide (Xip251-270). As to the kind of experiment: small-molecule binders of XIP peptide, primary screen, biochemical, small-molecule microarray, fluorescence 635/667 nm, 0.5 µg/mL protein (AID 1183). Conditions: small-molecule microarray binding, fluorescence 635 nm; higher = more signal.
The nature of experiment [2]: Plasmodium falciparum growth inhibition, primary screen, strain 3D7, DAPI fluorescence, 100 nL (AID 1184).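 Also: parasites grown inside human red blood cells in medium with human serum.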 Conditions: P. falciparum 3D7 growth, 3 d, higher = more signal.
Experiment [3] concerns the target Homeobox protein Hox-A13 (Mus musculus) (UniProt Q62424). The experiment is described as follows: inhibitors of HoxA13-DNA binding, primary screen, biochemical, fluorescence polarization, labeled oligonucleotide (AID 1185). Conditions: 15 min, higher = more signal, called active from +8 up or from −8 down. (In general: Polarisation of emitted light reports the rotation of a fluorescent probe.)

Experiment [4] in a line: inhibitors of hydroxyurea-induced Chk1 phosphorylation, primary screen, imaging, HeLa, phospho-Chk1 antibody, percent positive cells (AID 1186). Conditions: hydroxyurea-induced phospho-Chk1 immunofluorescence imaging, higher = more signal.
A short description of experiment [5]: inhibitors of hydroxyurea-induced Chk1 phosphorylation, primary screen, imaging, HeLa, phospho-Chk1 nuclear intensity (AID 1187). The settings on record: hydroxyurea-induced phospho-Chk1 immunofluorescence imaging, higher = more signal.

Homeobox protein Hox-A13 (Mus musculus), sequence (Q62424 whole entry, looked up): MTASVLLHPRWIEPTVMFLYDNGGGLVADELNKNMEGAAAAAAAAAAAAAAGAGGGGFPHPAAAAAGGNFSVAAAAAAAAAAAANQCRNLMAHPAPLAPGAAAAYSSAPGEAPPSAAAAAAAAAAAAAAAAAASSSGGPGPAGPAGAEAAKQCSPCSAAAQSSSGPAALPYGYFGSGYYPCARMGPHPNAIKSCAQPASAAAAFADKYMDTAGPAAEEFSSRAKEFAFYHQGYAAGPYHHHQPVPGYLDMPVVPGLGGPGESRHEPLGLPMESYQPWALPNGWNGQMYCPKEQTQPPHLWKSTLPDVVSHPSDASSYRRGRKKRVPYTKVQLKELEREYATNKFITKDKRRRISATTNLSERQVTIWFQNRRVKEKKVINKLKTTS

`O=C(CS)NCCCCCCNC(=O)[C@H]1C[C@H]2C(=O)N3CCC[C@H]3C(=O)N2[C@H]1c1ccc(O)cc1`: the composite z-score in experiment [1] was 0.573 (inactive); in the experiment with XIP peptide (Xip251-270) it was 0.646. In addition, the z-score in experiment [2] was -0.38; in experiment [3] it was -2.8 (inactive); in experiment [4] it was -0.508 (inactive); in experiment [5], -0.19 (inactive).
Consider `CCCNC(=O)[C@@]1(C)c2ccccc2C(=O)N(Cc2ccc(OC(F)(F)F)cc2)[C@H]1c1ccc(CO)cc1`, for which the composite z-score was 0.689 (inactive) in experiment [1] and 0.794 in the experiment on XIP peptide (Xip251-270). For the same compound, the z-score is -0.775 in experiment [2], -3.32 (inactive) in experiment [3], -0.374 (inactive) in experiment [4] and -0.473 (inactive) in experiment [5].
In the case of `CCCC[C@H]1OB(O)C[C@H]2C1=C(COc1ccccc1)C[C@H]1C(=O)N(Cc3ccccc3)C(=O)[C@H]12`, the composite z-score in experiment [1] was -0.0195 (inactive); with XIP peptide (Xip251-270), -0.0475. Moreover, the z-score was 0.589 in experiment [2], -6.65 (inactive) in experiment [3], 0.0918 (inactive) in experiment [4] and 0.206 (inactive) in experiment [5].
Consider `C=C(COC)C(=O)CC[C@H](OC(=O)c1cccnc1)c1ccccc1OCCO`, for which the composite z-score in experiment [1] was -0.0123 (inactive); with XIP peptide (Xip251-270), 0.444. For the same compound, the z-score in experiment [2] was -3.02; in experiment [3], -4.46 (inactive); in experiment [4], 0.735 (inactive); in experiment [5], 0.565 (inactive).
As to `COC(=O)C(CC#Cc1ccc2c(c1)[C@]1(C(=O)N2)[C@H](C(=O)N2CCCCCCC2)[C@H]2C(=O)O[C@H](c3ccccc3)[C@H](c3ccccc3)N2[C@@H]1c1ccccc1OCCO)C(=O)OC`, the composite z-score in experiment [1] is 8 (inactive); with XIP peptide (Xip251-270), 1.04. Also, the z-score in experiment [2] was -2.21; in experiment [3], 1.03 (inactive); in experiment [4] it was 0.0041 (inactive); in experiment [5] it was 0.0484 (inactive).
In the case of `NC(=O)[C@@]1(CCS(=O)(=O)c2ccccc2)N=C(c2ccc(OCCCO)cc2)O[C@H]1c1ccccc1`, the composite z-score is 1.11 (inactive) in experiment [1] and 0.863 in the experiment on XIP peptide (Xip251-270). Further, the z-score in experiment [2] is -1.9; in experiment [3], -6.86 (inactive); in experiment [4], 0.0218 (inactive); in experiment [5], 0.56 (inactive).
As for `COC(=O)[C@@]1(Cc2ccc(F)cc2)[C@H]2c3cc(C(=O)N4CCCC4)n(CCc4ccc(OC)c(Br)c4)c3C[C@H]2CN1C(=O)c1ccccc1`, the results for the composite z-score (in experiment [1]; in the experiment on XIP peptide (Xip251-270)) were -0.0505 (inactive) and 0.557, respectively. The z-score in experiment [2] is -1.58; in experiment [3] it was -2.27 (inactive); in experiment [4] it was -1.03 (inactive); in experiment [5] it was -0.872 (inactive).
As for `O=C1C2C=CC(C(O)CCc3ccccc3)N(Nc3ccccc3)C2C(=O)N1c1ccccc1` (configuration not stated), the composite z-score in experiment [1] was 0.792 (inactive); in the experiment with XIP peptide (Xip251-270), 0.802. For the same compound, the z-score in experiment [2] was -0.467; in experiment [3], -3.23 (inactive); in experiment [4], 0.684 (inactive); in experiment [5], 0.448 (inactive).
Turning to `O=C(NCC(O)CO)[C@]1(CCS(=O)(=O)c2ccccc2)N=C(c2ccc(OCCCO)cc2)O[C@@H]1c1ccccc1` (some centres not stated), the results for the composite z-score (in experiment [1]; in the experiment on XIP peptide (Xip251-270)) were 1.51 (inactive) and -0.0557, respectively. Also, the z-score in experiment [2] is -0.434; in experiment [3], -7.16 (inactive); in experiment [4] it was 0.429 (inactive); in experiment [5], -0.0974 (inactive).
Take `CC[C@@H]1C=C(C(=O)O)[C@H](c2ccc(C(C)C)cc2)N1S(=O)(=O)c1ccc(C)cc1`: the composite z-score is 0.719 (inactive) in experiment [1] and 0.924 in the experiment on XIP peptide (Xip251-270). The z-score in experiment [2] is -0.646; in experiment [3], -5.17 (inactive); in experiment [4], 0.122 (inactive); in experiment [5] it was -0.118 (inactive).
With `COCCCNC(=O)[C@]1(Cc2ccccc2N=[N+]=[N-])N=C(c2ccc(OCCCO)cc2)O[C@@H]1c1ccccc1CN=[N+]=[N-]`, the composite z-score in experiment [1] was 0.0423 (inactive); with XIP peptide (Xip251-270), 0.758. In addition, the z-score was -2.21 in experiment [2], -0.242 (inactive) in experiment [3], -0.659 (inactive) in experiment [4] and -0.443 (inactive) in experiment [5].
Consider `C=C(C(=O)CC[C@H](OC(=O)c1cccnc1)c1ccccc1OCCO)C(C)C`, for which the composite z-score in experiment [1] was 0.698 (inactive); in the experiment on XIP peptide (Xip251-270), 0.564. The z-score in experiment [2] is -2.3; in experiment [3], -4.71 (inactive); in experiment [4], 0.321 (inactive); in experiment [5] it was 0.0728 (inactive).
For `Cc1ccc(S[C@]2(C(=O)NCc3ccccc3)CC(=O)N(Cc3cc(C(F)(F)F)cc(C(F)(F)F)c3)[C@@H]2c2ccc(CO)cc2)cc1`, the composite z-score in experiment [1] was -0.384 (inactive); in the experiment on XIP peptide (Xip251-270), 0.365. Besides, the z-score is -0.398 in experiment [2], -2.38 (inactive) in experiment [3], 0.199 (inactive) in experiment [4] and 0.311 (inactive) in experiment [5].
As to `CCCNC(=O)[C@@]1(c2ccc([N+](=O)[O-])cc2)CC(=O)N(CC23CC4CC(CC(C4)C2)C3)[C@@H]1c1ccc(CO)cc1I`, the composite z-score in experiment [1] is 1.18 (inactive); in the experiment on XIP peptide (Xip251-270), 0.59. The z-score in experiment [2] was -1.55; in experiment [3], -3.75 (inactive); in experiment [4], -0.28 (inactive); in experiment [5], -0.51 (inactive).
For `CC(C)C(CO)N1C(=O)[C@@H]2[C@H]3C(=O)OCC=C[C@H]3OC23C=CCN(c2ccc4ccccc4c2)C(=O)[C@@H]13` (some centres not stated), the figures for the composite z-score (in experiment [1]; in the experiment with XIP peptide (Xip251-270)) were 0.0164 (inactive) and -0.525, respectively. In addition, the z-score in experiment [2] is -0.279; in experiment [3], -3.29 (inactive); in experiment [4], 0.207 (inactive); in experiment [5] it was 0.426 (inactive).
For `O[C@@H](Cc1ccccc1)[C@@H](/C=C/c1ccccc1)NCc1ccccc1Br`, the composite z-score in experiment [1] was -0.265 (inactive); in the experiment on XIP peptide (Xip251-270) it was 0.727. Besides, the z-score in experiment [2] is 0.871; in experiment [3], -0.419 (inactive); in experiment [4] it was -0.28 (inactive); in experiment [5] it was 0.364 (inactive).
Take `CN1C(=O)C2C=CC(C(O)c3ccccc3)N(NC(=O)OC(C)(C)C)C2C1=O` (configuration not stated): the composite z-score was 0.4 (inactive) in experiment [1] and 0.886 with XIP peptide (Xip251-270). In addition, the z-score is -0.305 in experiment [2], -0.867 (inactive) in experiment [3], 0.253 (inactive) in experiment [4] and -0.0164 (inactive) in experiment [5].
